# Measurements reported in PubChem BioAssay (EPA / NIEHS).
# Inconclusive results are not listed. Calls of active or inactive are those of the source. The calls were made as follows: active = hit-call score of the fitted dose curve at least 0.9, where 1 is the maximum; inconclusive = response in the unintended direction; inactive = score below 0.9.
# Biological target: human Protein Tyrosine Phosphatase Receptor Type C (PTPRC), PTPRC (gene 5788) (UniProt P08575)
# Test: NVS_ENZ_hPTPRC: NovaScreen (NVS) Enzymatic Assay for human Protein Tyrosine Phosphatase Receptor Type C (PTPRC) (AID 2283212)
# Method: NVS_ENZ_hPTPRC is a biochemical, single-readout assay that uses extracted gene-proteins from yeast cells in a cell-free assay. Measurements were taken 1 hour after chemical dosing in a 96-well plate.NVS_ENZ_hPTPRC is one of one assay component(s) measured or calculated from the NVS_ENZ_hPTPRC assay. It is designed to make measurements of enzyme activity, a form of enzyme reporter, as detected with absorbance signals by Colorimetric technology.Data from the assay component NVS_ENZ_hPTPRC was analyzed into 1 assay endpoint. This assay endpoint, NVS_ENZ_hPTPRC, was analyzed in the positive analysis fitting direction relative to DMSO as the negative control and baseline of activity. Using a type of enzyme reporter, loss-of-signal activity can be used to understand changes in the enzymatic activity as they relate to the gene PTPRC. Furthermore, this assay endpoint can be referred to as a primary readout, because this assay has produced multiple assay endpoints where this one serves a enzymatic activity function. To generalize the intended target to other relatable targets, this assay endpoint is annotated to the phosphatase intended target family, where the subfamily is receptor tyrosine phosphatase.
# Binding assays used specific radioligands (tritiated, iodinated) with non-radioactive competitive displacement ligands in agonist or antagonist protocols (as indicated) and various reference compounds and inhibitors to titrate specific binding to receptors and transporters. Most enzyme assays (CYPs, kinases, phosphatases, proteases, HDACs) used recombinant protein and specific substrates (fluorescence mostly, some colorimetric and radioactive) and inhibitors, followed by a biochemical separation of substrate and product. All assays for the biochemical HTS were initially run in duplicate at a single concentration (10 uM for CYP450 assays and 25 uM for all others). Assay-chemical combinations meeting a pre-defined threshold (e.g., 30% inhibition and other criteria defined below) were then run in singleton concentration-response format with maximum concentration of 20 uM for CYPs and 50 uM for all others. Each assay was run with positive and negative controls, and concurrent controls on every plate. The follow-up (secondary) screen tested active chemical-pairs in concentration series, as well as a few additional assays not tested in the primary screen, some selected negative inactives, and several cases re-run in the concentration series for confirmatory purposes.
# human Protein Tyrosine Phosphatase Receptor Type C (PTPRC), PTPRC (gene 5788), sequence (P08575 whole entry, looked up): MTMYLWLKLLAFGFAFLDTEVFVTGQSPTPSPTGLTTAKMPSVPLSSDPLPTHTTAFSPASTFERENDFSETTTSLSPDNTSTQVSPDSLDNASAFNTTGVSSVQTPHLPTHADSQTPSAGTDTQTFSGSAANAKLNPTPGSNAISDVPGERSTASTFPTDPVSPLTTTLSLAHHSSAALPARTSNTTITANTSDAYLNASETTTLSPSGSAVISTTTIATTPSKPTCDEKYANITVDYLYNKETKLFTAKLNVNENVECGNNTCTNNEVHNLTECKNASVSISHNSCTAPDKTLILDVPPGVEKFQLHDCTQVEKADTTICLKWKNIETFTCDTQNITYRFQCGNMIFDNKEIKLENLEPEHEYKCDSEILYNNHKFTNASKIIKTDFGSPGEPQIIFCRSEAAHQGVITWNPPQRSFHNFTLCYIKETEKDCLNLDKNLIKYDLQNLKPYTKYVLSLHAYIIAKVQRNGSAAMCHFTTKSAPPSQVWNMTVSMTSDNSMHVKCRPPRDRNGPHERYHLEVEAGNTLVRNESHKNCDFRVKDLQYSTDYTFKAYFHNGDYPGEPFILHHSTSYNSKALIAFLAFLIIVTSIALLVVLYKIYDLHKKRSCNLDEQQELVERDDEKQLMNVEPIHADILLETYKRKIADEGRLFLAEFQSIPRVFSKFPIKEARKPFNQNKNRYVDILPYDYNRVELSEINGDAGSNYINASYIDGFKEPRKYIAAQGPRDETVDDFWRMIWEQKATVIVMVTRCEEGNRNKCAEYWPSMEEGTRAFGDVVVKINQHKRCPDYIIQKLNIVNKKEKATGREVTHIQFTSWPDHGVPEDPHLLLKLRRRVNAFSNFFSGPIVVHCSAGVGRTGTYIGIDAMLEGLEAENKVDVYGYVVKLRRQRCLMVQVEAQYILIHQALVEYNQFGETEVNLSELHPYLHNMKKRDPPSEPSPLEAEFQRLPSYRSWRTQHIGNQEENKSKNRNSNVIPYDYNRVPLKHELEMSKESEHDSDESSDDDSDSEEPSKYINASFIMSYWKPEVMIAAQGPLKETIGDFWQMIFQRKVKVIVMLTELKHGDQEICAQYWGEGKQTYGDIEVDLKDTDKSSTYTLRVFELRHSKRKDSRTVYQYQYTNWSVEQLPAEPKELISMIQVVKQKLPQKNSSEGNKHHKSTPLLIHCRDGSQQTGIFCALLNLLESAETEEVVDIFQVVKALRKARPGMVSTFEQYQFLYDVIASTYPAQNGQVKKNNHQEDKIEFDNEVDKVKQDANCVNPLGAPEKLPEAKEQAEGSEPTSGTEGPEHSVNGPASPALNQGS
SMILES,AC50,outcome
Nc1ccccc1N,7.6 µM (active),–
CCCCCCOCCO,–,inactive
CC(C)CCO,–,inactive
NC(=O)N1C(=O)C(C(=O)c2cc(Cl)cs2)c2cc(F)c(Cl)cc21 (configuration not stated),–,inactive
Cc1oc(-c2ccccc2)nc1CCOc1cccc2c1ccn2CCC(=O)O,5.98 µM (active),–
CCCCCCC(=O)OCC,–,inactive
C[C@]12C[C@H](O)[C@H]3[C@@H](CCC4=CC(=O)CC[C@@]43C)[C@@H]1CC[C@@H]2C(=O)CO,–,inactive
NC(=O)NN=Cc1ccc([N+](=O)[O-])o1,11.3 µM (active),–
CCCC[C@H]1CN(CC2CCOCC2)C(=O)OC12CCN(C1(C)CCN(C(=O)c3c(C)ncnc3C)CC1)CC2,–,inactive
CCCCC(CC)COC(=O)CC(C(=O)OCC(CC)CCCC)S(=O)(=O)O (configuration not stated),25 µM (active),–
O=C(O)Cc1ccccc1Nc1c(Cl)cccc1Cl,–,inactive
CCCCCCCCCCCCCCCCOS(=O)(=O)O,6.6 µM (active),–
C[C@@H]1C[C@H]2[C@@H]3CCC4=CC(=O)C=C[C@]4(C)[C@@]3(F)[C@@H](O)C[C@]2(C)[C@@]1(O)C(=O)COP(=O)(O)O,15.3 µM (active),–
Cc1c(C(=O)O)c(O)cc2c1C(=O)c1c(O)c([C@@H]3O[C@H](CO)[C@@H](O)[C@H](O)[C@H]3O)c(O)c(O)c1C2=O,11.7 µM (active),–
Nc1nc2ncc(CNc3ccc(C(=O)N[C@@H](CCC(=O)O)C(=O)O)cc3)nc2c(=O)[nH]1,15.8 µM (active),–
OC12N=C(c3ccccc3)SC1Cc1cc(Cl)ccc12 (configuration not stated),21.3 µM (active),–
CC(C)(c1ccc(O)cc1)c1ccc(O)cc1,–,inactive
O=S(=O)(O)c1ccc(N=Nc2c(O)ccc3cc(S(=O)(=O)O)ccc23)cc1,–,inactive
O=C(O)Cn1c(=O)n(Cc2ccc(Br)cc2F)c(=O)c2ccc(Cl)cc21,–,inactive

SMILES,AC50,outcome
CCCCCCCCCCCCc1ccccc1S(=O)(=O)O,5.18 µM (active),–
O=Cc1ccccc1C=O,17.7 µM (active),–
CN(C[C@@H](CC[N+]12CCC(C3CCCCC3)(CC1)CC2)c1ccc(Cl)c(Cl)c1)C(=O)c1cc(C(F)(F)F)cc(C(F)(F)F)c1,–,inactive
CCOC(=O)C(C)(C)Oc1ccc(Cl)cc1,–,inactive
CC(C)c1cccc(C(C)C)c1,–,inactive
CCCCc1nc2cccnc2n1Cc1ccc(-c2ccccc2-c2nnn[nH]2)cc1,–,inactive
COC(=O)[C@H]1[C@H]2C[C@@H]3c4[nH]c5cc(OC)ccc5c4CCN3C[C@H]2C[C@@H](OC(=O)c2cc(OC)c(OC)c(OC)c2)[C@@H]1OC,21.1 µM (active),–
ClC1=C(Cl)C(Cl)(Cl)C(Cl)=C1Cl,10.9 µM (active),–
O=C(NO)C1(NS(=O)(=O)c2ccc(Oc3ccc(F)cc3)cc2)CCOCC1,–,inactive
Nc1ccc(Nc2ccccc2)cc1,19.1 µM (active),–
Nc1nc(N)c2nc(CNc3ccc(C(=O)N[C@@H](CCC(=O)O)C(=O)O)cc3)cnc2n1,14.5 µM (active),–
CS(=O)(=O)c1ccc([C@@H](C[C@H]2CCC(=O)C2)C(=O)Nc2cnccn2)cc1Cl,16.6 µM (active),–
O=C(c1ccccc1)C1CCCCC1,–,inactive
COc1cc(-c2nc(NC(=O)c3cc4cc(C)cc(C)c4n3CC(=O)O)sc2CCC2CCCCC2)c(OC)cc1Cl,11.4 µM (active),–
Cc1cccc([N+](=O)[O-])c1C,–,inactive
Nc1cccc2c(N)cccc12,5.35 µM (active),–
CCCCCCCCCCCCCCOS(=O)(=O)O,24.2 µM (active),–
CCOc1ccc2c(c1)C(C)=CC(C)(C)N2,8.36 µM (active),–
